The values that follow come from ChEMBL document CHEMBL3988442, “University of Dundee, Small-Polar-MMV Screening Library” (2021).

Molecules are shown by their SMILES. Hit rate of the full screen: of about 69,000 compounds, about 1,000 (1.4%) showed an effect of 50% or more. This is one part of a sample in which strong results are shown more often than they occur.

This assay deals with Leishmania donovani. In words: Leishmania intramacrophage assay. Details: scale not given: in the data most compounds retested in dose-response had high values. It is filed as functional, organism-based.

Regarding `Cc1cccc(C2(C(=O)NCCCn3cccn3)CC2)c1`, the “Percent Effect” value (30 µM, 30.03 µM) came out at 17.4%.

Take `COCCn1ccc2cc(C(=O)NC3CCOC(C)(C)C3)ccc21` (stereo not given): the “Percent Effect” value (30.3 µM, […]) was determined as 4.385%.

As for `Cc1ccc(C(CCNCCCN(C)C)C2CCOC(C)(C)C2)cc1.O=C(O)C(=O)O` (stereo not given), the “Percent Effect” value (30.3 µM, […]) came out at 85.22%.

Consider `Cc1ccc(C(CCNCCN(C)C)C2CCOC(C)(C)C2)cc1.O=C(O)C(=O)O` (stereo not given), for which the “Percent Effect” value (30.3 µM, […]) turned out to be 99.98%.

Consider `Cc1ccc(C(C(=O)NCCN2CCC(CO)CC2)N(C)C)cc1` (stereo not given), for which the “Percent Effect” value (30.3 µM, […]) is reported as 25.71%.

On to `CCN(CC)CCCNCC1CCOC(C)(C)C1` (stereo not given), for which, under “30.3 µM, […]”, the “Percent Effect” value is on record as 15.48%.

For `Cc1ccc(C)c(C(=O)N2CCOC(CCN(C)C)C2)c1` (stereo not given), the “Percent Effect” value (30.3 µM, […]) amounted to 10.51%.

As to `CCc1noc(C(C)N2CCC(C)CC2)n1` (stereo not given), the “Percent Effect” value (30 µM) came to 28.8%.

`Cn1nc(COc2cccnc2)c2c1CCN(c1cnccn1)C2.O=CO.O=CO`: the “Percent Effect” value (30 µM, 30.03 µM) was -2.364%.

As for `CCCn1nc(C)c(C(=O)N(C)[C@@H]2CC[C@@H](OC)[C@@H]2O)c1C`, the “Percent Effect” value (30.3 µM, […]) was determined as 19.04%.

Regarding `CC(C(=O)Nc1ccc(N2CCCC2)nc1)n1cccn1` (stereo not given), the “Percent Effect” value (30 µM) was 19.04%.

As for `Cc1noc(C)c1CCCNC(=O)C1CCN(C(C)C)CC1`, the “Percent Effect” value (30.3 µM, […]) is listed as 24.48%.

As for `Cc1nc2cc(CNC(=O)C3CC(=O)N(CCN(C)C)C3)ccc2n1C` (stereo not given), the “Percent Effect” value (30.3 µM, […]) is 7.725%.

As to `Cc1nc2cc(CNC(=O)C3CC(=O)N(C4CCCC4)C3)ccc2n1C` (stereo not given), where the note is “30.3 µM, […]”, the “Percent Effect” value is recorded as 2.689%.

On to `CCN1CC(C(=O)NCc2ccc3c(c2)nc(C)n3C)CCC1=O` (stereo not given), for which the “Percent Effect” value (30.3 µM, […]) worked out at 73.45%.

For `CC(C)c1cc(C(=O)O)nc2[nH]c(=O)[nH]c(=O)c12`, the “Percent Effect” value (30.3 µM, […]) is -5.63%.

As to `CCCc1nc(CN2CCCN(Cc3nccn3C)CC2)no1`, for the setting “30 µM”, the “Percent Effect” value was found to be 36.47%.

In the case of `O=C(c1ccc[nH]1)N1CCc2ccc(S(=O)(=O)N3CCOCC3)cc2C1`, for the setting “30.3 µM, […]”, the “Percent Effect” value is recorded as -1.46%.

With `O=C(c1ccc[nH]1)N1CCc2cc(S(=O)(=O)N3CCOCC3)ccc2C1`, for the setting “30.3 µM, […]”, the “Percent Effect” value amounted to 17.1%.

On to `O=C(c1cc[nH]n1)N1CCc2ccc(S(=O)(=O)N3CCOCC3)cc2C1`, for which the “Percent Effect” value (30.3 µM, […]) was 52.38%.

With `CC(O)CNc1nc(-c2cccnc2)nc2c1CCC2` (stereo not given), the “Percent Effect” value (30.3 µM, […]) amounted to 13.01%.

In the case of `CCc1noc(CNc2nc(-c3cccnc3)nc3c2CCNCC3)n1`, the “Percent Effect” value (30.3 µM, […]) is 27.11%.

In the case of `CN(CC1CCCO1)c1nc(-c2cccnc2)nc2c1CCNCC2` (stereo not given), the “Percent Effect” value (30.3 µM, […]) was determined as 34.58%.

With `c1cncc(-c2nc3c(c(NCC4(c5ccncc5)CC4)n2)CCC3)c1`, the “Percent Effect” value (30.3 µM, […]) was 33.94%.

`Cl.NC1CCc2nc(-c3cccnc3)nc(Nc3ccc(F)cc3)c2C1` (stereo not given): where the note is “30.3 µM, […]”, the “Percent Effect” value is given as 94.83%.

For the compound `CNS(=O)(=O)CC(=O)NC(C)Cc1ccc(-c2ccccc2)cc1` (stereo not given), the “Percent Effect” value (30.3 µM, […]) is 32.54%.

With `CN(CCN(C)S(=O)(=O)CC1CCOCC1)c1ccccc1`, the “Percent Effect” value (30.3 µM, […]) was 4.21%.

Turning to `Fc1ccccc1NCc1nc2n(n1)CCCCC2`, the “Percent Effect” value (30.3 µM, […]) is reported as -12.91%.

As to `CC(=O)N1CCC2(C=C(C(=O)NC3CC3)c3ccccc32)CC1`, the “Percent Effect” value (30.3 µM, […]) turned out to be 1.849%.

In the case of `O=C(Nc1ccccc1)C1=CC2(CCNCC2)c2ccccc21`, the “Percent Effect” value (30 µM, 30.03 µM) turned out to be 52.55%.

For `O=C(C1=CC2(CCNCC2)c2ccccc21)N1CCCC1`, under “30 µM, 30.03 µM”, the “Percent Effect” value is given as -18.75%.

Turning to `Cc1nn(CCn2ccnc2-c2cc3n(n2)CCCNC3)c(C)c1Cl`, the “Percent Effect” value (30 µM, 30.03 µM) was determined as 27.54%.

Turning to `COc1ccc(CN2CCCCCC2c2cccs2)c(OC)c1` (stereo not given), the “Percent Effect” value (30.3 µM, […]) is on record as 16.39%.

`Cc1nc(C2CCCN(C(=O)c3cc(-c4ccccc4)[nH]n3)C2)no1` (stereo not given): the “Percent Effect” value (30.3 µM, […]) stood at 9.064%.

As for `CC(C)CCN1CC2(CCN(C(=O)C3(C)CCCCO3)CC2)OC1=O` (stereo not given), the “Percent Effect” value (30.3 µM, […]) worked out at 6.725%.

For `COc1ccc(C2=Nn3c(CCCN)nnc3-c3ccccc3C2)cc1`, the “Percent Effect” value (30.3 µM, […]) amounted to 30.64%.

Consider `COc1ccc(C2=Nn3c(CN)nnc3-c3ccccc3C2)cc1`, for which the “Percent Effect” value (30.3 µM, […]) came to 36.2%.

For `COc1ccc(C2=Nn3c(CCN)nnc3-c3ccccc3C2)cc1`, under “30.3 µM, […]”, the “Percent Effect” value is reported as 89.23%.

`CC(=O)N1CCc2c(nc(N(C)C)nc2NCCCn2ccnc2)C1`: the “Percent Effect” value (30.3 µM, […]) is -10.69%.

Consider `CN(C)CCN1C[C@@H]2CN(C(=O)C3CCOC3)C[C@@H]2C1=O.O=C(O)C(F)(F)F` (stereo not given in full), for which the “Percent Effect” value (30.3 µM, […]) was -26.31%.

Regarding `Cc1cc(C(=O)N2CCC3(CCC(=O)N(CC(N)=O)C3)CC2)ccc1O`, where the note is “30.3 µM, […]”, the “Percent Effect” value worked out at 11.98%.

`Cc1ccc(S(N)(=O)=O)cc1C(=O)NC1CCCC1`: the “Percent Effect” value (30.3 µM, […]) is reported as 54.24%.

For `CC(=O)N1CCC(NC(=O)c2cc(S(N)(=O)=O)ccc2C)CC1`, the “Percent Effect” value (30.3 µM, […]) is recorded as -1.924%.

With `Cc1ccc(S(N)(=O)=O)cc1C(=O)NC1CCCN(C)C1` (stereo not given), where the note is “30.3 µM, […]”, the “Percent Effect” value was 17.05%.

With `CNC(=O)CN(C)C(=O)c1cc(Cl)c(Cl)n1C`, the “Percent Effect” value (30.3 µM, […]) was found to be 1.638%.

`NC(=O)N1CCC(C(=O)NC2CCc3nccn3C2)CC1` (stereo not given): the “Percent Effect” value (30.3 µM, […]) was -91.03%.

`C=Cc1cccc(CN2CCCn3nc(CNS(C)(=O)=O)cc3C2)c1`: for the setting “30.3 µM, […]”, the “Percent Effect” value was found to be 8.14%.

Consider `Fc1cnc(N2CCO[C@H]3[C@H](OCC4CCOCC4)CC[C@@H]32)nc1.O=C(O)C(F)(F)F`, for which the “Percent Effect” value (30.3 µM, […]) is 42.92%.

Take `O=C(O)C(F)(F)F.c1cnc(N2CCO[C@H]3[C@H](OCC4CCOCC4)CC[C@@H]32)nc1`: the “Percent Effect” value (30.3 µM, […]) turned out to be 26.14%.

For `Fc1cnc(N2C[C@@H](OCC3CCOCC3)[C@H]3OCCC[C@H]32)nc1.O=C(O)C(F)(F)F`, the “Percent Effect” value (30.3 µM, […]) came to 63.79%.
